Results from ChEMBL document CHEMBL1961873, “Compounds: GSK PKIS; Assays: Nanosyn kinase panel” (2012).

What was measured:
[1] = molecular target: T1, Aurora kinase A (Homo sapiens) (UniProt O14965); conditions: at 1 µM;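 also: values are mean percent inhibition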
T1 sequence (whole entry): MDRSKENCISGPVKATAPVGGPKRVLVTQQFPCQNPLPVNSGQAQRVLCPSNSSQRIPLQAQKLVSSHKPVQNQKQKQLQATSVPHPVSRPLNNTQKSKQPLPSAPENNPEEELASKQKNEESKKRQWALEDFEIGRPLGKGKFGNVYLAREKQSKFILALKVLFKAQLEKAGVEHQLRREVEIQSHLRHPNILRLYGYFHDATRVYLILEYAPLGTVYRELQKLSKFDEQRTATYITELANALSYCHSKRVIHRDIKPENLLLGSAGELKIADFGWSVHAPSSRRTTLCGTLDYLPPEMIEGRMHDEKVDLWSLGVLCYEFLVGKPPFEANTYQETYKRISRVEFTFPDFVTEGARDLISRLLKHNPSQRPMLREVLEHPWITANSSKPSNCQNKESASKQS

[2] = molecular target: Aurora kinase B (Homo sapiens) (UniProt Q96GD4); conditions: at 0.1 µM
[3] = molecular target: Aurora kinase B (Homo sapiens) (UniProt Q96GD4); conditions: at 1 µM
[4] = molecular target: T2, Aurora kinase C (Homo sapiens) (UniProt Q9UQB9); conditions: at 0.1 µM
T2 sequence (whole entry): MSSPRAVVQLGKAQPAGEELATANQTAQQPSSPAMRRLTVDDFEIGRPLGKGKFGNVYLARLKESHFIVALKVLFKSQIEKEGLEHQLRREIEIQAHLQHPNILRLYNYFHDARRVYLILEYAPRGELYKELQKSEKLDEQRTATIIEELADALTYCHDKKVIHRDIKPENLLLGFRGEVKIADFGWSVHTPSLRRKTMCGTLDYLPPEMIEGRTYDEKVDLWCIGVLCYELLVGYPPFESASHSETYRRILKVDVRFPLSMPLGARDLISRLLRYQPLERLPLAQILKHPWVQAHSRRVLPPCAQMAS

[5] = molecular target: T2, Aurora kinase C (Homo sapiens); conditions: at 1 µM
[6] = molecular target: Serine/threonine-protein kinase 10 (Homo sapiens) (UniProt O94804); conditions: at 0.1 µM
[7] = molecular target: Serine/threonine-protein kinase 10 (Homo sapiens) (UniProt O94804); conditions: at 1 µM
[8] = molecular target: T3, Mitogen-activated protein kinase kinase kinase kinase 2 (Homo sapiens) (UniProt Q12851); conditions: at 0.1 µM
T3 sequence (whole entry): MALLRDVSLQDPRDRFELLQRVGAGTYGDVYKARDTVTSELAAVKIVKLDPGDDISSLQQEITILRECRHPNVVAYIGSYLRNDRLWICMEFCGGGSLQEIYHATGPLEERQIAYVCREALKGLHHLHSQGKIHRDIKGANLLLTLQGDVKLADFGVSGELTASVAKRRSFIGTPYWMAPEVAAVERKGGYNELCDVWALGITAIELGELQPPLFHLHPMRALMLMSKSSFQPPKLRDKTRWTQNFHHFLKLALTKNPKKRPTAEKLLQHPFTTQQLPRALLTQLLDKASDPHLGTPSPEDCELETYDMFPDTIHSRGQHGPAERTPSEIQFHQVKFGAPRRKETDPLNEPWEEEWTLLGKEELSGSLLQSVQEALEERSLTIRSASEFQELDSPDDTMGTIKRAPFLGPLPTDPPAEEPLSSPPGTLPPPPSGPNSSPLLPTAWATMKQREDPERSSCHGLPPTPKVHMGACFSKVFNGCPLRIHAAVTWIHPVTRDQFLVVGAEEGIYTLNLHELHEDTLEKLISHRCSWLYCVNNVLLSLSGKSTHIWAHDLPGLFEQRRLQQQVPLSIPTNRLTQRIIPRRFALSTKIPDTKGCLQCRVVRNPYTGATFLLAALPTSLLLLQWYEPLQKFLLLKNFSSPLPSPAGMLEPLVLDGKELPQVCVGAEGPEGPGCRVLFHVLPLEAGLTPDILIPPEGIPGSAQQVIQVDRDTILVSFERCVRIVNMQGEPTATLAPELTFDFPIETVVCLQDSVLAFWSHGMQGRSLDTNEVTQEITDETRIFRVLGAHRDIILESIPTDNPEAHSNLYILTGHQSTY

[9] = molecular target: T3, Mitogen-activated protein kinase kinase kinase kinase 2 (Homo sapiens); conditions: at 1 µM
[10] = molecular target: Mitogen-activated protein kinase kinase kinase kinase 4 (Homo sapiens) (UniProt O95819); conditions: at 0.1 µM
[11] = molecular target: Mitogen-activated protein kinase kinase kinase kinase 4 (Homo sapiens) (UniProt O95819); conditions: at 1 µM
[12] = molecular target: Dual specificity mitogen-activated protein kinase kinase 1 (Homo sapiens) (UniProt Q02750); conditions: at 0.1 µM
[13] = molecular target: Dual specificity mitogen-activated protein kinase kinase 1 (Homo sapiens) (UniProt Q02750); conditions: at 1 µM
[14] = molecular target: Misshapen-like kinase 1 (Homo sapiens) (UniProt Q8N4C8); conditions: at 0.1 µM
[15] = molecular target: Misshapen-like kinase 1 (Homo sapiens) (UniProt Q8N4C8); conditions: at 1 µM
[16] = molecular target: T4, Serine/threonine-protein kinase 4 (Homo sapiens) (UniProt Q13043); conditions: at 0.1 µM
T4 sequence (whole entry): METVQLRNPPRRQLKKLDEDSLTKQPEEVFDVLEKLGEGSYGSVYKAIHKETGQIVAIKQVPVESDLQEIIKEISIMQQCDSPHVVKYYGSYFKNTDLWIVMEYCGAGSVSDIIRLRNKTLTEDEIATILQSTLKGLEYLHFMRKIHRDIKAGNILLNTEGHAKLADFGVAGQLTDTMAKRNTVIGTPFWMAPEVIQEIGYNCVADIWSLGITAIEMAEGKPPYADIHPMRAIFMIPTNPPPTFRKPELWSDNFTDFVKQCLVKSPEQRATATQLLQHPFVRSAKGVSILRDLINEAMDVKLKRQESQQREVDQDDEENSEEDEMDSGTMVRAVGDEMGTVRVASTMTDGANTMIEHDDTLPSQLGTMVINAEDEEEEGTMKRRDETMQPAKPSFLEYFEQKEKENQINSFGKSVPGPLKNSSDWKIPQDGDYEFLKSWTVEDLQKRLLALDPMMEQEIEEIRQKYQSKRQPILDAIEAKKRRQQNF

[17] = molecular target: T4, Serine/threonine-protein kinase 4 (Homo sapiens); conditions: at 1 µM
[18] = molecular target: T5, Serine/threonine-protein kinase 3 (Homo sapiens) (UniProt Q13188); conditions: at 0.1 µM
T5 sequence (whole entry): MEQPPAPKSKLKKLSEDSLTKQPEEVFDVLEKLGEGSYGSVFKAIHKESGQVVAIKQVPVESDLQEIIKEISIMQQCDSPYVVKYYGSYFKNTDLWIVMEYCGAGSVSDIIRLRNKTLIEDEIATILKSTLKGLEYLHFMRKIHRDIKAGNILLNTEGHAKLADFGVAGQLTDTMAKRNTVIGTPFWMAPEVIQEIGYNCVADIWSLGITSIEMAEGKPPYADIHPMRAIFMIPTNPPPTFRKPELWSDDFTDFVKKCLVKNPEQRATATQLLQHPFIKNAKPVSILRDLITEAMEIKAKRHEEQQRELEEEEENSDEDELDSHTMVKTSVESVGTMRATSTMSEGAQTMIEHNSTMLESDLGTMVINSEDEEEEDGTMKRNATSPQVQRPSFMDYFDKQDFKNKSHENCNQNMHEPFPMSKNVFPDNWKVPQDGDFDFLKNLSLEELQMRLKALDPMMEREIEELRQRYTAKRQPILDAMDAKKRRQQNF

[19] = molecular target: T5, Serine/threonine-protein kinase 3 (Homo sapiens); conditions: at 1 µM
[20] = molecular target: Serine/threonine-protein kinase 26 (Homo sapiens) (UniProt Q9P289); conditions: at 0.1 µM
Serine/threonine-protein kinase 26 (Homo sapiens), sequence (Q9P289 2-416 limits assumed): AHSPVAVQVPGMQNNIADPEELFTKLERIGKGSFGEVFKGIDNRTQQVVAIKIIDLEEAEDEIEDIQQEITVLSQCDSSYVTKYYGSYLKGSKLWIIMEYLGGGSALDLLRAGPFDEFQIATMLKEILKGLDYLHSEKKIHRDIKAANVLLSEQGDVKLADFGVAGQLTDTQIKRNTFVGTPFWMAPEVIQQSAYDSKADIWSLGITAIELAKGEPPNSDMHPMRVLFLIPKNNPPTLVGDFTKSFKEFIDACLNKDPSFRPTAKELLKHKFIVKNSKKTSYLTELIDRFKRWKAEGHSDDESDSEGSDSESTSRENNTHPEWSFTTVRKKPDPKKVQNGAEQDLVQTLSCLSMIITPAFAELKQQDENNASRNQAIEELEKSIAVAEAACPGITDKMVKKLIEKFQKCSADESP

Dual specificity mitogen-activated protein kinase kinase 1 (Homo sapiens), sequence (Q02750 whole entry): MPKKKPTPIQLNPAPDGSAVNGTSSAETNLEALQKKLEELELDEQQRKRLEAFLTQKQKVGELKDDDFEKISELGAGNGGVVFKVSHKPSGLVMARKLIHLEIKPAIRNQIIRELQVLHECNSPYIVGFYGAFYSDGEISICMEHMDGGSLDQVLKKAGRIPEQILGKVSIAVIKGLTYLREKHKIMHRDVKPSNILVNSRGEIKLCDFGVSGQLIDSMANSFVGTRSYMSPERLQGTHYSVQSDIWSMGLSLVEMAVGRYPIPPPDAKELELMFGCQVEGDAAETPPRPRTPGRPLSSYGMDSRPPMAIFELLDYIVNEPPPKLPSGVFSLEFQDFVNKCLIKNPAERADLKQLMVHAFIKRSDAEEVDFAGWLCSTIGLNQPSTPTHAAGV
Mitogen-activated protein kinase kinase kinase kinase 4 (Homo sapiens), sequence (O95819 2-1239 limits assumed): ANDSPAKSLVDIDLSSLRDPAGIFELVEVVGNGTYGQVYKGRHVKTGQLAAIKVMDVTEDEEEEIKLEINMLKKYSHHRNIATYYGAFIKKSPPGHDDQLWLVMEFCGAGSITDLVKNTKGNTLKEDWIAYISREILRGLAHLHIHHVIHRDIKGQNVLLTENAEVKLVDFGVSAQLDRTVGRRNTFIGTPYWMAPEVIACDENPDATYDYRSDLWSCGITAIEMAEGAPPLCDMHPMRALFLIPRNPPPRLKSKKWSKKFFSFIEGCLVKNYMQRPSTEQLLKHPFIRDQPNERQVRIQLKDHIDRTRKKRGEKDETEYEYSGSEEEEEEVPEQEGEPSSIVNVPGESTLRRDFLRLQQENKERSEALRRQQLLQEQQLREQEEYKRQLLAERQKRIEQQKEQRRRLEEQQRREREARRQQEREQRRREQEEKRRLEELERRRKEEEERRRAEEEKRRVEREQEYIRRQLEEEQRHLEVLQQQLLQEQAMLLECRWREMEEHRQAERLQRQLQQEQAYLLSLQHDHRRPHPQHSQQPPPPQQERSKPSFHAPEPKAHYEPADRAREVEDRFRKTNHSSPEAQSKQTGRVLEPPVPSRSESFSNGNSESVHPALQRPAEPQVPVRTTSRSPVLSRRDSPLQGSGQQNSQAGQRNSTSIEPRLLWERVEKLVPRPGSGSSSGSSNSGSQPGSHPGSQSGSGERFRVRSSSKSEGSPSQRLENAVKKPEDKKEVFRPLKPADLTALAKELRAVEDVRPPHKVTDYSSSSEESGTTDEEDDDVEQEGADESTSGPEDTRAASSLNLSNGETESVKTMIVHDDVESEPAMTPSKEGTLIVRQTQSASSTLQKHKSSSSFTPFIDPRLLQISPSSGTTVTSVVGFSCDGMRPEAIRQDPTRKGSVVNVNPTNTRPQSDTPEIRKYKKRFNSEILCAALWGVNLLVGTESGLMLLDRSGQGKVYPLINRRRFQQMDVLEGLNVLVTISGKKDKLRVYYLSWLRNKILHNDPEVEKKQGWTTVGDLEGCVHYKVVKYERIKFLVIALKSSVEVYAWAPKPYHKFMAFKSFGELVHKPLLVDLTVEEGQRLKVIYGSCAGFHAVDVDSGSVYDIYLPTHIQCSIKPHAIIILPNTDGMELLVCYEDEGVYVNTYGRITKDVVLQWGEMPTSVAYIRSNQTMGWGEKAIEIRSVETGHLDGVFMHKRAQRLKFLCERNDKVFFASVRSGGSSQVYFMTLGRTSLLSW
Misshapen-like kinase 1 (Homo sapiens), sequence (Q8N4C8 whole entry, looked up): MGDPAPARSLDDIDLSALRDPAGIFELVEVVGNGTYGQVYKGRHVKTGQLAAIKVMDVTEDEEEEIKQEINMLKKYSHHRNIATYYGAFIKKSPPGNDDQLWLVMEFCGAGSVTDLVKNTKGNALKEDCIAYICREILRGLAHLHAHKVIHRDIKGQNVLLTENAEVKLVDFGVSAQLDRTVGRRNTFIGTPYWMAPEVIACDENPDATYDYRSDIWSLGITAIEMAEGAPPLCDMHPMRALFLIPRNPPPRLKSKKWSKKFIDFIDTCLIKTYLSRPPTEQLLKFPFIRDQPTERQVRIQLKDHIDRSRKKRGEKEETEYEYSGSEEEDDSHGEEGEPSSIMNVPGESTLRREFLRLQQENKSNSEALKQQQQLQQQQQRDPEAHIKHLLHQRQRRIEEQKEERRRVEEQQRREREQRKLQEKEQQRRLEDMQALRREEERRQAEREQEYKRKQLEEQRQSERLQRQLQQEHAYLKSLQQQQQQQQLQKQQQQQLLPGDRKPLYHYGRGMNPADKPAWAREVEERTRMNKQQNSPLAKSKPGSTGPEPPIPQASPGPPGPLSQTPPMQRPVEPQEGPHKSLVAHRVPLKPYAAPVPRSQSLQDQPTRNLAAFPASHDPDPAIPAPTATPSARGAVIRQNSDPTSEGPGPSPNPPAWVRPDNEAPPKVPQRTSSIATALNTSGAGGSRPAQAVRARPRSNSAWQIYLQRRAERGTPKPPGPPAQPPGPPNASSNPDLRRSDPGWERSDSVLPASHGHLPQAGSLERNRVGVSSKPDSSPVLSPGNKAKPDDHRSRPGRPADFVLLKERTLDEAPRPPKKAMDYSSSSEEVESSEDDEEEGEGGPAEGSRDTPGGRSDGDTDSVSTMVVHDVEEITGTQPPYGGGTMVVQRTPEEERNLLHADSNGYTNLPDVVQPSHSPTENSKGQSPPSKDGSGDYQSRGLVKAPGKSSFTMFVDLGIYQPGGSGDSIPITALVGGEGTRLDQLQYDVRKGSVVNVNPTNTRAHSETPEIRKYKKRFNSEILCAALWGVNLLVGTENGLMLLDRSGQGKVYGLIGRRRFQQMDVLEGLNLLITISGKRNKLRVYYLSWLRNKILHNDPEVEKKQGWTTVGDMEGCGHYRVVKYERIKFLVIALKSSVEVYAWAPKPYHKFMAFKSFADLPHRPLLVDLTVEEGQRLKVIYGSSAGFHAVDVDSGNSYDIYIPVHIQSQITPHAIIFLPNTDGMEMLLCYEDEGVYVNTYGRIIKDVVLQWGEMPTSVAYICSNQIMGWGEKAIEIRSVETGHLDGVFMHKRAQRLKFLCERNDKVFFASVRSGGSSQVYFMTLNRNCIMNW
Serine/threonine-protein kinase 10 (Homo sapiens), sequence (O94804 whole entry, looked up): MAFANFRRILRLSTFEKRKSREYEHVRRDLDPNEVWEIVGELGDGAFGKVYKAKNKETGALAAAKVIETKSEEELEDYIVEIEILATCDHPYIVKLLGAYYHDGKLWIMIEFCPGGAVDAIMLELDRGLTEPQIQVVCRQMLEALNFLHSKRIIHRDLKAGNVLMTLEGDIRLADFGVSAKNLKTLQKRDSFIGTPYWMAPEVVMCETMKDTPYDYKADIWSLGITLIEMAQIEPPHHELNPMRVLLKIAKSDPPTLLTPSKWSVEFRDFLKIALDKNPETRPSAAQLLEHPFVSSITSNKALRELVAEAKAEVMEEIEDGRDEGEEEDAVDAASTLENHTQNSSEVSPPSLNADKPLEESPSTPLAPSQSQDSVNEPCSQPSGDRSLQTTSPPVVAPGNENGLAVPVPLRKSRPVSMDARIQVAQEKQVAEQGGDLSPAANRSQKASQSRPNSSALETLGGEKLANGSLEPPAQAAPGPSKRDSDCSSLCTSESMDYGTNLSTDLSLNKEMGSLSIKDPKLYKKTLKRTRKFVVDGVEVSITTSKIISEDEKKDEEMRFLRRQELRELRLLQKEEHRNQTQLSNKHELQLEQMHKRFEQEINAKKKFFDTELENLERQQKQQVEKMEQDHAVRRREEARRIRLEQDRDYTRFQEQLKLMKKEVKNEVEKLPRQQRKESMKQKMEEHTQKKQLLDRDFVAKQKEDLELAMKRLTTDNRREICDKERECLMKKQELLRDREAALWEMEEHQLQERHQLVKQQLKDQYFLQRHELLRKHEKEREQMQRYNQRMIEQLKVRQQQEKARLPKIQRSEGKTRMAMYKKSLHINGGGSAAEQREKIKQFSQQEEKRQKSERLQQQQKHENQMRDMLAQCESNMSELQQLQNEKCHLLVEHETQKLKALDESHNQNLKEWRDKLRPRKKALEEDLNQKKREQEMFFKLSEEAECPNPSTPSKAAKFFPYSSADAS
Aurora kinase B (Homo sapiens), sequence (Q96GD4 whole entry): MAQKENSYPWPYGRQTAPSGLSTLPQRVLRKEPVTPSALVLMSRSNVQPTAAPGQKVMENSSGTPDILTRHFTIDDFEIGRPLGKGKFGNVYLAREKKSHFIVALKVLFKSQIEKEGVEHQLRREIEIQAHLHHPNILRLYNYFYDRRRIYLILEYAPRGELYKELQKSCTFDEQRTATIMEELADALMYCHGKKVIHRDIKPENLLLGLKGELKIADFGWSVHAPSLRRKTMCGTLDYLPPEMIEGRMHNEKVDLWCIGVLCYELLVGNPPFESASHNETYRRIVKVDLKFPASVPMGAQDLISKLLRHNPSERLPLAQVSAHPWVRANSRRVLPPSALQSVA

SMILES | inhibition [1] [%] | inhibition [2] [%] | inhibition [3] [%] | inhibition [4] [%] | inhibition [5] [%] | inhibition [6] [%] | inhibition [7] [%] | inhibition [8] [%] | inhibition [9] [%] | inhibition [10] [%] | inhibition [11] [%] | inhibition [12] [%] | inhibition [13] [%] | inhibition [14] [%] | inhibition [15] [%] | inhibition [16] [%] | inhibition [17] [%] | inhibition [18] [%] | inhibition [19] [%] | inhibition [20] [%]
CC(=O)NCc1cccc(C#Cc2cncnc2Nc2ccc(OCc3cccc(F)c3)c(Cl)c2)c1 | 5.66 | 1.99 | 6.3 | 1 | -2.37 | 0.67 | 8.18 | 0.67 | 3.21 | 2.6 | 7.74 | 1.45 | 1.08 | 2.48 | 8.64 | 1.57 | 5.79 | 0.67 | 3.55 | -0.27
Fc1ccc(-c2nn3ncccc3c2-c2ccnc(Nc3ccc4c(c3)OCCO4)n2)cc1 | 33.7 | 4.26 | 12.2 | 1.04 | 22.9 | 10.8 | 41.8 | 1.14 | 12.1 | 20.1 | 73.2 | 5.8 | 11.7 | 16.4 | 65.2 | 3.27 | 5.1 | 3.68 | 3.21 | -0.01
Nc1ncc(-c2cccc(S(N)(=O)=O)c2)c2scc(-c3ccc(F)c(Cl)c3)c12 | 5.8 | 2.25 | 14.7 | 4.24 | 24.6 | 8.9 | 24.7 | 6.47 | 31.4 | 78.5 | 92.6 | 3.89 | 6.87 | 70.9 | 91.6 | 4.66 | 6.44 | 7.02 | 6.15 | -0.08
CCCN1CCC(c2ccc(Nc3nc(Nc4cc(F)ccc4C(N)=O)c4cc[nH]c4n3)c(OC)c2)CC1 | 10.4 | 1.95 | 3.04 | 0.37 | -4.81 | 7.74 | 29.2 | 10.2 | 51.6 | 28.1 | 78.9 | 9.27 | 37.7 | 21.8 | 70.2 | 10.6 | 43.9 | 5.71 | 13.8 | -0.72
CN(C)CCOc1ccc(-c2nc(-c3ccncc3)c(-c3ccc4c(c3)CC/C4=N\O)[nH]2)cc1 | 12 | 1.63 | 6.16 | 1.74 | -1.31 | 22.1 | 69.2 | 0.69 | 3.44 | 9.59 | 47.2 | 4.37 | 3.23 | 8.74 | 37.3 | 4.67 | 6.56 | 4.63 | 4.58 | -1.19
CC(C)(CO)CNC(=O)c1ccc2c(c1)/C(=N/Nc1ccc(S(N)(=O)=O)cc1)C(=O)N2 | 56.2 | 0.26 | 21 | 3.09 | 43 | -1.79 | 4.55 | 0.92 | 3.15 | 0.68 | 18.8 | 6.31 | 43.1 | 1.9 | 13.1 | 40.7 | 80.2 | 31.6 | 77.1 | 0.44
CS(=O)(=O)CCNCc1coc(-c2ccc3ncnc(Nc4ccc(OCc5ccccc5)cc4)c3c2)c1 | 4.78 | 1.47 | 9.78 | 1.46 | 8.58 | 8.03 | 6.21 | 0.9 | 3.83 | 3.41 | 7.26 | 2.33 | 3.36 | 5.08 | 4.66 | 2.75 | 3.41 | 4.25 | 3.71 | -2.22
